Source: PubChem BioAssay (National Center for Advancing Translational Sciences (NCATS))
LmPK inhibitor: inhibitors of Leishmania mexicana pyruvate kinase. AID 1721. Q27686. purified LmPK, Kinase-Glo ATP luminescence, 1 h. Potency, µM (titrated, usually from 57.5 µM), without a hit: top-dose activity change, negative = inhibition, usual class: inhibitors. actives 0.37% (n = 290,000)
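ATP generated from ADP (0.1 mM) and PEP (0.5 mM) by 0.1 nM LmPK over 1 h at room temperature (pH 7.2 imidazole buffer) was detected by coupled luciferase luminescence. Values were normalized to uninhibited and no-enzyme wells.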
Sm TGR block: inhibitors of Schistosoma mansoni thioredoxin glutathione reductase | Potency, µM (titrated, usually from 114 µM), without a hit: top-dose activity change, negative = inhibition, usual class: inhibitors | AID 485364 | purified TGR, DTNB reduction, TNB absorbance 405 nm | Q962Y6 | actives 3% (n = 360,000); further: nearly all actives have a fitted effect of over 60% in size
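TGR 20 nM + NADPH 100 uM (dispensed conc.), cpd preinc 15 min RT; start with NADPH (500 uM addition) then DTNB (15 mM addition). Kinetic TNB absorbance, 405 nm filter. Four-parameter Hill fit across titration.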
TbPYK inhibitor: inhibitors of Trypanosoma brucei pyruvate kinase; Q57TT1; TbPYK enzyme, Kinase-Glo Plus ATP luminescence, 45 min; Potency, µM (series often up to 76.8 µM), inactives show at the highest dose activity, negative = inhibition, usual class: inhibitors; actives 0.12% (n = 410,000); AID 624173; further: nearly all actives have a fitted effect of over 50% in size
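Activity of T. brucei pyruvate kinase was followed by Kinase-Glo Plus luminescence after the enzyme reacted 45 min at room temperature with 130 uM ADP (final) and substrate. Test compounds were added before ADP at multiple concentrations.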
Giardia FBPA inh-1: inhibitors of Giardia lamblia fructose-1,6-bisphosphate aldolase; purified Giardia FBPA; Potency, µM (highest dose often 59.6 µM), for inactives: top-dose activity, negative = inhibition, hits mostly inhibitors; actives 0.71% (n = 290,000); AID 2451; further: nearly all actives have a fitted effect of over 55% in size
Target sequence (A8B2U2 whole entry, looked up): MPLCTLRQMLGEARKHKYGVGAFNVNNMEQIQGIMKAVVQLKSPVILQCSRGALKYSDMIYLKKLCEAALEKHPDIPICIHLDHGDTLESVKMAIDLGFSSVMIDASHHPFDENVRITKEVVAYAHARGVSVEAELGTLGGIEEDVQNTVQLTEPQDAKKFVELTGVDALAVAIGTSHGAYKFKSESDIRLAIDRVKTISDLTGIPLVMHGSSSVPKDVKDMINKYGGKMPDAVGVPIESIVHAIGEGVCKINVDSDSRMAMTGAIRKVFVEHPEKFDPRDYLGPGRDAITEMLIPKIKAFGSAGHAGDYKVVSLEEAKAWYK
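40 nM FBPA preincubated 10 min at RT with compound (up to 57.5 uM final), then substrate plus GAPDH/TPI/NAD/arsenate coupling and diaphorase/resazurin added. Fluorescence read after 20 min at RT, 525/598 nm.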
RE007 growth inh: less growth of the S. pombe RE007 Vpr strain; S. pombe RE007 Vpr strain, BacTiter-Glo ATP luminescence, 24 h; Potency, µM (highest dose often 92.2 µM), inactives show top-dose activity change, negative = less growth, hits mostly inhibitors; actives 0.21% (n = 360,000); active means well fitted falling curve with a large enough effect; inconclusive means small, poorly fitted or top-dose-only effect; inactive means no such curve, though single readings can be large or run the other way; further: nearly all actives have a fitted effect of over 50% in size
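Fission yeast strain RE007, carrying one chromosomally integrated HIV-1 vpr copy, was seeded at OD 0.01 in PMG+AL medium with 23 nL pinned compound. After 24 h at 30 °C and 99% humidity, viability was read by BacTiter-Glo luminescence.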
Giardia growth: blocks growth of Giardia lamblia trophozoites. shares compounds with Giardia FBPA inh-1. Giardia lamblia trophozoite growth inhibition. Potency, µM (doses to about 57.5 µM), for inactives: top-dose activity change, negative = inhibition, usual class: inhibitors. actives 5% (n = 1,500). AID 2785;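 further: trophozoites exposed to compound for 48 h at 37 °C; nearly all actives have a fitted effect of over 70% in size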
Mammal cell tox: counter-screen for Giardia aldolase inhibitors: mammalian cell toxicity. shares compounds with Giardia FBPA inh-1. mammalian cell viability counter-screen, qHTS. Potency, µM (highest dose often 57.5 µM), for inactives: top-dose viability change, negative = toxicity, usual class: inhibitors. actives 4% (n = 1,500);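 further: Chinese hamster ovary cells used as mammalian cytotoxicity surrogate; viability measured as cellular ATP by luminescence; compound exposure lasted 48 h before reading; nearly all actives have a fitted effect of over 60% in size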
Giardia FBPA inh-2: confirmation of Giardia fructose-bisphosphate aldolase inhibitors; shares compounds with Giardia FBPA inh-1; purified Giardia aldolase enzyme activity, qHTS; Potency, µM (doses to about 57.5 µM), inactives show at the top dose activity change, negative = inhibition, most hits filed as inhibitors; actives 5% (n = 1,500); further: nearly all actives have a fitted effect of over 45% in size
Rabbit FBPA inh: rabbit FBP aldolase inhibition by Giardia aldolase hits; shares compounds with Giardia FBPA inh-1; Rabbit muscle FBPA enzyme inhibition, selectivity counter-screen; Potency, µM (top dose mostly 57.5 µM), inactives show at the highest dose activity, negative = inhibition, usual class: inhibitors; actives 4% (n = 1,500); further: nearly all actives have a fitted effect of over 60% in size
Target sequence (P00883 whole entry, looked up): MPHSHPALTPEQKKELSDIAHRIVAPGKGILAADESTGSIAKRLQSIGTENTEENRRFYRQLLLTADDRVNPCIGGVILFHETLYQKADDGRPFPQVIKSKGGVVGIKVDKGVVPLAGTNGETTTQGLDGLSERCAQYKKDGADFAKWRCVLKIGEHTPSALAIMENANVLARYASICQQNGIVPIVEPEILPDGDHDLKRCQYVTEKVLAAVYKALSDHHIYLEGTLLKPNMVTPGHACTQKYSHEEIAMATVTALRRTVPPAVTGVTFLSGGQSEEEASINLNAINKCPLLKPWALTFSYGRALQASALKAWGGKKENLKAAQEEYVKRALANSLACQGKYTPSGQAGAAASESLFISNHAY
GAPDH coupling: GAPDH inhibition flagged for Giardia aldolase hits. shares compounds with Giardia FBPA inh-1. GAPDH coupling enzyme counterscreen, biochemical, qHTS. Potency, µM (top dose mostly 57.5 µM), for inactives: at the highest dose activity change, negative = inhibition, hits mostly inhibitors. actives 6% (n = 1,500); further: nearly all actives have a fitted effect of over 55% in size
Starred values were filed as active, the others as inactive; [ ] = another dose, or the depositor's remark. Hits are enriched below; roughly 3.3% of the tested compounds scored in any of these assays. Unless noted, the call rests on the fitted dose curve; in most records, active means well fitted curve in the direction sought with a large enough effect; inconclusive means small, poorly fitted or top-dose-only effect, or another doubt; inactive means no such curve, though single readings can be large; an effect the other way counts as inactive or inconclusive. On the % scale 0 is the no-effect control and ±100 the full control effect; potency means the concentration at half of the fitted maximal effect.

What do the screens show for `CCCN1CCC(N2CCN(c3ccc([N+](=O)[O-])cc3)CC2)CC1`?
LmPK inhibitor: -4%; Sm TGR block: 3%; TbPYK inhibitor: 17%; Giardia FBPA inh-1: 16µM*; RE007 growth inh: 3%; Giardia growth: -1%[10.4 µM]; Mammal cell tox: 3%; Giardia FBPA inh-2: -9%; Rabbit FBPA inh: 1%; GAPDH coupling: -15%

How did Cc1c(NN=C(C#N)C#N)c(=O)n(-c2ccccc2)n1C do in these assays?
LmPK inhibitor: 9%; Sm TGR block: 22µM*; TbPYK inhibitor: -5%; Giardia FBPA inh-1: 25µM*; RE007 growth inh: -1%; Giardia growth: 17%; Mammal cell tox: 21%; Giardia FBPA inh-2: 1%; Rabbit FBPA inh: 2%; GAPDH coupling: 5%

Results for O=[N+]([O-])c1ccc(N/N=C/c2ccc[nH]2)cc1 ?
LmPK inhibitor: -23%; Sm TGR block: -6%; TbPYK inhibitor: -4%; Giardia FBPA inh-1: 18µM*; RE007 growth inh: 0%; Giardia growth: 0%[10.4 µM]; Mammal cell tox: 1%; Giardia FBPA inh-2: -26%; Rabbit FBPA inh: -18%; GAPDH coupling: inconclusive

Results for S=C(Nc1ccccc1)Nn1cnnc1 ?
LmPK inhibitor: -5%; Sm TGR block: 0%; TbPYK inhibitor: -26%; Giardia FBPA inh-1: 13µM*; Giardia growth: inconclusive; Mammal cell tox: -13%; Giardia FBPA inh-2: 4%; Rabbit FBPA inh: 5%; GAPDH coupling: 8%

What do the screens show for `CCN(CC)S(=O)(=O)c1cc(OC)ccc1N=Nc1ccc(O)c2ncccc12`?
LmPK inhibitor: -9%; Sm TGR block: -1%; TbPYK inhibitor: -14%; Giardia FBPA inh-1: inconclusive; Giardia growth: -14%[38.3 µM]; Mammal cell tox: 29µM*; Giardia FBPA inh-2: inconclusive; Rabbit FBPA inh: -19%; GAPDH coupling: inconclusive

Results for Cc1nnc(SCC(=O)NC(=O)NC(C)C)s1 ?
LmPK inhibitor: 3%; Sm TGR block: 2%; TbPYK inhibitor: -9%; Giardia FBPA inh-1: 6%; RE007 growth inh: 0%

Results for Nc1cccnc1Sc1cccc(Cl)c1 ?
LmPK inhibitor: 5%; Sm TGR block: inconclusive; TbPYK inhibitor: -23%; Giardia FBPA inh-1: 1µM*; RE007 growth inh: 18µM*; Giardia growth: 9%[38.3 µM]; Mammal cell tox: -11%; Giardia FBPA inh-2: -6%; Rabbit FBPA inh: -3%; GAPDH coupling: -6%

How did Cc1cc(F)ccc1S(=O)(=O)Nc1ccc(O)c(Sc2ncn[nH]2)c1 do in these assays?
LmPK inhibitor: -4%; Sm TGR block: inconclusive; TbPYK inhibitor: 9%; Giardia FBPA inh-1: inconclusive; RE007 growth inh: 3%

What do the screens show for `COc1cccc(CN(C)CC(=O)Nc2cccc3ccccc23)c1`?
LmPK inhibitor: 1%; Sm TGR block: -3%; TbPYK inhibitor: -7%; Giardia FBPA inh-1: 18µM*; RE007 growth inh: -17%; Giardia growth: 2%[10.4 µM]; Mammal cell tox: -9%; Giardia FBPA inh-2: 2%; Rabbit FBPA inh: 5%; GAPDH coupling: 8%

What do the screens show for `COc1ccc(C(=O)NC(=S)N2CCNC(=O)C2)cc1Br`?
LmPK inhibitor: 1%; TbPYK inhibitor: -18%; Giardia FBPA inh-1: 18µM*; RE007 growth inh: 6%; Giardia growth: 85%; Mammal cell tox: 3%; Giardia FBPA inh-2: 4%; Rabbit FBPA inh: 1%; GAPDH coupling: 16%

What do the screens show for `O=C(N/N=C/c1cc(Br)c(Br)o1)c1ccc2c(c1)OCCO2`?
LmPK inhibitor: 1%; Sm TGR block: 11µM*; TbPYK inhibitor: -7%; Giardia FBPA inh-1: 13µM*; RE007 growth inh: -15%; Giardia growth: 12%; Mammal cell tox: -15%; Giardia FBPA inh-2: -8%; Rabbit FBPA inh: -8%; GAPDH coupling: 1%

How did CCOc1ccc(C(c2nnnn2Cc2ccccc2)N2CCN(C(=O)c3ccco3)CC2)cc1 (configuration not stated) do in these assays?
TbPYK inhibitor: -2%; RE007 growth inh: -16%

Results for COc1cccc([C@@H]2Nc3ccc(C(=O)O)cc3[C@@H]3C=CC[C@@H]32)c1OC ?
Sm TGR block: -20%; TbPYK inhibitor: inconclusive

What do the screens show for `COc1ccc(C(=O)COC(=O)c2cccnc2Cl)c(OC)c1`?
LmPK inhibitor: -3%; Sm TGR block: -1%; TbPYK inhibitor: -2%; Giardia FBPA inh-1: -6%; RE007 growth inh: 20%

How did CCOC(=O)C(Nc1ccc2ccccc2c1)C(=O)OCC do in these assays?
LmPK inhibitor: -2%; Sm TGR block: -24%; TbPYK inhibitor: -3%; Giardia FBPA inh-1: 3.5µM*; RE007 growth inh: inconclusive; Giardia growth: -1%[38.3 µM]; Mammal cell tox: -18%; Giardia FBPA inh-2: inconclusive; Rabbit FBPA inh: inconclusive; GAPDH coupling: 40µM*

Results for O=C(N/N=C/C=C/c1ccco1)c1cnccn1 ?
LmPK inhibitor: 11%; Sm TGR block: 10µM*; TbPYK inhibitor: -6%; Giardia FBPA inh-1: 20µM*; RE007 growth inh: 5%; Giardia growth: 3%[10.4 µM]; Mammal cell tox: 12%; Giardia FBPA inh-2: inconclusive; Rabbit FBPA inh: -11%; GAPDH coupling: inconclusive

How did COc1cccc(C(=O)NC(=S)Nc2ccccc2N2CCCCC2)c1 do in these assays?
LmPK inhibitor: -7%; Sm TGR block: 5%; TbPYK inhibitor: -12%; Giardia FBPA inh-1: 16µM*; RE007 growth inh: -11%; Giardia growth: inconclusive; Mammal cell tox: -22%; Giardia FBPA inh-2: -3%; Rabbit FBPA inh: -2%; GAPDH coupling: 7%

What do the screens show for `Cc1cccc(C)c1NC(=O)c1c(C)oc2c1C1=NCCN1C=N2`?
Sm TGR block: -7%; TbPYK inhibitor: -7%
